Data taken from publication PMC4336329 (PLoS ONE, 2015).
About 14,000 (4.5%) of roughly 310,000 compounds showed an effect of 50% or more. The effect is printed as a negative number. For the sample, strong results were picked, then their nearest neighbours and some compounds at random.

biological target: human ether-à-go-go-related gene (hERG) potassium channel (human, UniProt Q12809); test: primary screen, population patch clamp on CHO cells stably expressing hERG; higher = less effect of the substance
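Also: peak tail current of the secondary pulse compared with the same well before compound.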

Chain of human ether-à-go-go-related gene (hERG) potassium channel (Q12809 whole entry, looked up): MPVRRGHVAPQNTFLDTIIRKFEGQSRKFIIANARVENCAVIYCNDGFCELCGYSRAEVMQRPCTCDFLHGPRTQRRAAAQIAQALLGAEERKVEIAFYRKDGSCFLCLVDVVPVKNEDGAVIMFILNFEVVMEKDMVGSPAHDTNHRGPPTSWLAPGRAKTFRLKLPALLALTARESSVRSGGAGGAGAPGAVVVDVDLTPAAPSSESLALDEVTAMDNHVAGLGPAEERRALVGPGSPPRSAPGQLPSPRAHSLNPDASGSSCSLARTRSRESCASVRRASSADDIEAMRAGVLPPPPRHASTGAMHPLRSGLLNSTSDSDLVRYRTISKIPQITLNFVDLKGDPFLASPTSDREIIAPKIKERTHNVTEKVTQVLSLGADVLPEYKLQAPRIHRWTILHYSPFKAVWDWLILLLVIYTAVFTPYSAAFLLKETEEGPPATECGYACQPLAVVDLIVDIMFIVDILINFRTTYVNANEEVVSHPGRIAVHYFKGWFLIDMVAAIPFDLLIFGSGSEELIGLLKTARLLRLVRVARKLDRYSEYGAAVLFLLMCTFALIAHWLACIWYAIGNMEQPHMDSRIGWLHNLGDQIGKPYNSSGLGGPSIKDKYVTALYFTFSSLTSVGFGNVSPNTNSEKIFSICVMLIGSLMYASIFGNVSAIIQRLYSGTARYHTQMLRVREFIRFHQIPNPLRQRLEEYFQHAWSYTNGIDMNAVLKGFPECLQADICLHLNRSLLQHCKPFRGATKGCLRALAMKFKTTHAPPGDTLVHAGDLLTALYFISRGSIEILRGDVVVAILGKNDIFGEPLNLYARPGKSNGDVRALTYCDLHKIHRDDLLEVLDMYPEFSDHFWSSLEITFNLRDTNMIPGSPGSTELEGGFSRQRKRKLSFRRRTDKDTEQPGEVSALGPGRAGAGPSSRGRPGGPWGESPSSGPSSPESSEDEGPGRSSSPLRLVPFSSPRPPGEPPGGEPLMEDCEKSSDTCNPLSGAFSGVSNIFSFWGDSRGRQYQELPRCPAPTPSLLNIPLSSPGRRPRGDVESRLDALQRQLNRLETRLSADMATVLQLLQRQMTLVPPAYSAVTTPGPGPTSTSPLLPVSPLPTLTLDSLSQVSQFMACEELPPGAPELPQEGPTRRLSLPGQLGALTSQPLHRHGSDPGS

| SMILES | hERG current change (%, negative = inhibition) at 10uM |
| --- | --- |
| CCN1CCN(c2nn3c(=O)c4ccccc4nc3c3ccccc23)CC1 | -72.7% |
| Cc1ccc(-c2ccc(S(=O)(=O)N3CC(C)OC(C)C3)cc2)cc1 (centres unmarked) | 18.7% |
| Fc1ccc(CN2CCN(c3ccc(Cl)cc3)CC2)cc1 | -13.6% |
| CCc1c(O)nc(SCC(=O)Nc2cc(C)on2)n(-c2ccccc2)c1=O | 3.39% |
| COc1cc(C(=O)Nc2ccc(S(=O)(=O)Nc3nccc(C)n3)cc2)cc(OC)c1OC | 12.9% |
| C=CCN(c1ccccc1C(=O)NCC(=O)O)S(=O)(=O)c1ccccc1C | 24.7% |
| CC(=O)Nc1ccc(N2CCN(c3ccc(C(F)(F)F)cn3)CC2)nc1 | -3.49% |
| O=C(COC(=O)c1ncc(Cl)c(Cl)c1Cl)NCc1ccccc1 | 2.42% |
| CCC(C)N=CC1=C(O)C(C(=O)OC)C(C)(C)CC1=O (centres unmarked) | -5.35% |
| COc1ccc(/C=N\NC(=O)CNC(=O)C2COc3ccccc3O2)cc1[N+](=O)[O-] (centres unmarked) | -73.8% |
| CC(C)C(c1nnnn1Cc1ccc(F)cc1)N1CCN(C(=O)c2ccco2)CC1 (centres unmarked) | -49.1% |
| O=C(CC(c1ccccc1)c1cc(Br)ccc1O)NCCCN1CCOCC1 (centres unmarked) | -31.3% |
| CN(C)CCCCCCCCCCC(=O)/C=N/O.Cl | -9.03% |
| C/C(=N/NC(=O)CNC(=O)c1ccccc1)c1ccc(C)cc1 | -41.5% |
| Br.N=c1n(CC(=O)c2ccc(Br)s2)c2ccccc2n1Cc1ccccc1 | -61.7% |
| Cc1csc(NC(=O)CSc2nnc3ncccn23)n1 | -14.3% |
| O=C(Nc1ccc2c(c1)OCO2)Nc1ccc(Cl)cc1Cl | 9.53% |
| O=C(CN1CCCCC1)Nc1cc(S(=O)(=O)N2CCOCC2)ccc1N1CCCC1 | 6.08% |
| CCOC(=O)C1CCN(C(=O)C2CCN(c3nn4c(=O)cc(C)nc4s3)CC2)CC1 | 3.2% |

| SMILES | hERG current change (%, negative = inhibition) at 10uM |
| --- | --- |
| CCCCSc1nnc(C)c(=O)[nH]1 | 3.25% |
| ON1C(c2ccc(Cl)cc2Cl)N(O)[C@H]2CCCC[C@H]21 (some centres unmarked) | -1.85% |
| Cc1nc2scc(C)n2c(=O)c1S(=O)(=O)Nc1ccc(F)cc1 | -22.8% |
| CCOC(=O)C1CCCN(c2nc3ccccc3nc2NS(=O)(=O)c2ccc(C)cc2)C1 (centres unmarked) | -44.8% |
| Cl.NS(=O)(=O)c1ccc(CCNCc2cc(Br)ccc2OCc2ccccc2)cc1 | -71.8% |
| Cn1c(-c2ccccc2)cnc1SCC(=O)N1CCCc2ccccc21 | -27.9% |
| O=C(O)/C=C\C(=O)O.OCCN1CCN(CC/C=C2/c3ccccc3CSc3ccccc32)CC1 | -12.2% |
| CC(C)Cn1c(SCC(=O)c2ccc(Cl)s2)nnc1-c1ccco1 | -76.7% |
| CC1CCN(S(=O)(=O)c2ccc3c(c2)N(CC(=O)NCCCN(Cc2ccccc2)C(C)C)C(=O)CO3)CC1 | -62.5% |
| CCC(C)NC(=S)N(CCc1ccccc1)Cc1cc2cc(OC)c(OC)cc2[nH]c1=O (centres unmarked) | -32.4% |
| O=C(NCC1CCCO1)c1onc(CSc2ccccc2)c1C(=O)O (centres unmarked) | 10.1% |
| C=C(C)c1cccc(C(C)(C)NC(=O)N2CCN(CC)CC2)c1 | 7.13% |
| OCCC1CN(Cc2cccs2)CCN1Cc1ccccc1 (centres unmarked) | -20.9% |
| Cc1ccc(NC(=O)CSCC(=O)N2CCN(Cc3ccc4c(c3)OCO4)CC2)cc1 | -25.9% |
| Cc1ccc(-c2ccc(/C=N/NC(=O)CN3CCCC3)o2)cc1Cl | -90.2% |
| Oc1ccc(/C=N/NP(=S)(c2ccccc2)c2ccccc2)cc1 | -3.89% |
| CC(C)OCCCN(C)C1CCN(S(=O)(=O)c2ccc(-c3cc(C(F)(F)F)no3)s2)CC1 | -54.6% |
| COc1ccc(N2CCN(C(=O)C(NC(=O)c3c(F)cccc3F)C(C)C)CC2)cc1 (centres unmarked) | 10.5% |
| CN(c1ccccc1)S(=O)(=O)c1cccc(NC(=O)Cn2cnc3c2c(=O)n(C)c(=O)n3C)c1 | -52.6% |

| SMILES | hERG current change (%, negative = inhibition) at 10uM |
| --- | --- |
| CCN(CC(=O)NCc1cccs1)C(=O)c1ccc([N+](=O)[O-])o1 | -33.8% |
| CC(=O)N1CCN(CC(C)(C)NS(=O)(=O)c2ccc(C)cc2)CC1 | 7.76% |
| CCOCCCN1CN(Cc2ccccc2)CNC1=S | 14.3% |
| CCN(Cc1ccccc1)C(=O)C1CCN(C(=O)Nc2ccccc2)CC1 | 14.8% |
| CC(=O)c1c(C)[nH]c(C(=O)CN2CCN(S(=O)(=O)c3ccccc3[N+](=O)[O-])CC2)c1C | -6.62% |
| CC(CCc1ccccc1)NC(=O)c1ccccc1Cl (centres unmarked) | -4.82% |
| CCOc1cc(CN2CCN(C(=O)c3ccco3)CC2)ccc1OC | -28.7% |
| CC1CCCCN1CC(=O)Nc1ccc(Oc2ccccc2)cc1.Cl (centres unmarked) | -50.7% |
| CC(=O)Nc1ccc(S(=O)(=O)N2CCN(c3cc(C)nc4ncnn34)CC2)cc1 | -27.9% |
| O=C(Cc1ccccc1)NCc1ccc2c(c1)OCO2 | 3.22% |
| COc1cc(OC)cc(C(=O)OCCNC(=O)Cn2cnc3c2c(=O)n(C)c(=O)n3C)c1 | 0.82% |
| S=C(NC1CC1)SCc1ccco1 | -11.5% |
| COc1ccc(C(=O)NC2CCN(CC(=O)Nc3c(C)cccc3C)CC2)cc1OC | 18.7% |
| C[n+]1c2n(c3ccccc31)N=C(c1ccc(Cl)cc1)CS2.[Br-] | -69% |
| COc1cc(NC(=O)C(=O)Nc2ccc3nc4n(c(=O)c3c2)CCCCC4)cc(OC)c1OC | -1.55% |
| Cc1ccc(S(=O)(=O)N(C)c2ccccc2)cc1 | -11.8% |
| CCOc1ccc(C(=O)N2CCn3c2nc2ccccc23)cc1 | -5.37% |
| CCn1c(CSc2nncn2-c2ccc(OC)cc2)nc2cc(S(=O)(=O)N(C)C)ccc21 | -14.5% |
